Test results taken from PubChem BioAssay (NCATS).
Inconclusive results are not listed. Entries that show only a call come without a potency. The source made the active and inactive calls. Calls follow the shape of the dose curve; as a rule, active = well fitted inhibition curve with a large enough effect; inconclusive = small, poorly fitted or top-dose-only effect; inactive = flat fitted curve, though single readings scatter. Where a SMILES comes first, the peptide text is derived from it. Bridges are numbered along the chain shown (N, C = ends). [ ]: non-standard residue; d: D form. hArg = N=C(N)NCCCC[C@H](N)C(=O)O; Mpa = O=C(O)CCS

What was measured:
Experiment in all cases: qHTS profiling for inhibitors of Plasmodium falciparum proliferation (AID 504749); also: nearly all actives have a fitted effect of over 60% in size
Conditions in all cases: P. falciparum in erythrocytes, SYBR Green DNA, 72 h; series mostly up to 28.7 µM
[1] = tested on: CP194
How it was run: (§1)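 SYBR Green fluorescence of parasite DNA, read after lysis and overnight dark incubation, measured growth over 72 h in erythrocyte culture at 0.3% parasitemia and 2.5% hematocrit. Data normalised to DMSO and 0.29 uM artemisinin, with plate-drift correction.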

[2] = tested on: CP201
How it was run: as §1

[3] = tested on: CP203
How it was run: as §1

[4] = tested on: CP211
How it was run: as §1

[5] = tested on: CP215
How it was run: as §1

[6] = tested on: CP217
How it was run: as §1

[7] = tested on: CP237
How it was run: as §1

[8] = tested on: CP238
How it was run: as §1

[9] = tested on: CP247
How it was run: as §1

[10] = tested on: CP250
How it was run: as §1

[11] = tested on: CP252
How it was run: as §1

[12] = tested on: CP256
How it was run: as §1

[13] = tested on: CP262
How it was run: as §1

[14] = tested on: CP265
How it was run: as §1

[15] = tested on: CP266
How it was run: as §1

[16] = tested on: CP268
How it was run: as §1

[17] = tested on: CP269
How it was run: as §1

[18] = tested on: CP286
How it was run: as §1

[19] = tested on: CP291
How it was run: as §1

[20] = tested on: CP260
How it was run: as §1
Potency is read from the fitted curve at half-maximal effect.

Structure (SMILES) | outcome [1] | outcome [2] | Potency [3] | outcome [4] | Potency [5] | outcome [6] | Potency [7] | Potency [8] | Potency [9] | Potency [10] | outcome [11] | outcome [12] | outcome [13] | Potency [14] | outcome [15] | Potency [16] | outcome [17] | Potency [18] | outcome [19] | Potency [20]
CCOC(N)=O | inactive | inactive | inactive | inactive | inactive | inactive | inactive | inactive | inactive | inactive | inactive | inactive | inactive | inactive | inactive | inactive | inactive | inactive | inactive | –
CCOc1cc(NC(C)=O)ccc1C(=O)OC | inactive | inactive | inactive | inactive | inactive | inactive | inactive | inactive | inactive | inactive | inactive | inactive | inactive | inactive | – | inactive | inactive | inactive | inactive | inactive
NC(=O)c1ccc([N+](=O)[O-])cc1Cl | inactive | inactive | inactive | inactive | inactive | inactive | inactive | inactive | inactive | inactive | inactive | inactive | inactive | – | inactive | inactive | inactive | inactive | inactive | –
Cc1cc(O)cc(C)c1Cl | inactive | inactive | inactive | inactive | inactive | inactive | inactive | inactive | inactive | inactive | inactive | inactive | inactive | 11.2 µM (active) | inactive | inactive | – | inactive | inactive | –
CCCCCCCCCCCCCCCCN | inactive | inactive | inactive | inactive | inactive | inactive | inactive | inactive | inactive | inactive | inactive | inactive | inactive | inactive | – | inactive | inactive | inactive | inactive | –
O=c1[nH]c(=O)c2ccccc2o1 | inactive | inactive | inactive | inactive | inactive | inactive | inactive | inactive | – | inactive | inactive | inactive | inactive | inactive | inactive | inactive | inactive | inactive | inactive | inactive
CC[N+](CC)(CC(=O)Nc1c(C)cccc1C)Cc1ccccc1 | inactive | inactive | inactive | inactive | inactive | inactive | inactive | inactive | inactive | inactive | inactive | inactive | – | inactive | inactive | inactive | inactive | inactive | inactive | inactive
CC(=O)N[C@@H](Cc1ccc(O)cc1)C(=O)O | inactive | inactive | inactive | inactive | inactive | inactive | inactive | inactive | inactive | inactive | inactive | – | inactive | inactive | inactive | inactive | inactive | inactive | inactive | inactive
COc1ccc(Cc2cnc(N)nc2N)cc1OC | inactive | inactive | inactive | inactive | inactive | inactive | inactive | inactive | inactive | inactive | inactive | inactive | inactive | inactive | inactive | inactive | inactive | inactive | inactive | –
NC(=O)[C@@H]1CSSCCC(=O)N[C@@H](CCCCN=C(N)N)C(=O)NCC(=O)N[C@@H](CC(=O)O)C(=O)N[C@@H](Cc2c[nH]c3ccccc23)C(=O)N2CCC[C@H]2C(=O)N1 ([Mpa][hArg]GDWPC-NH2; disulfide 1-7) | inactive | inactive | inactive | inactive | inactive | inactive | inactive | inactive | inactive | inactive | inactive | inactive | inactive | inactive | – | inactive | inactive | inactive | inactive | inactive
COc1cc(C(=O)NCCCCCC(=O)O)cc(OC)c1OC | inactive | inactive | inactive | inactive | inactive | inactive | inactive | inactive | inactive | inactive | inactive | inactive | inactive | inactive | inactive | inactive | inactive | inactive | inactive | –
Cc1c(C)c2c(c(C)c1OC(=O)c1cccnc1)CC[C@@](C)(CCC[C@H](C)CCC[C@H](C)CCCC(C)C)O2 | inactive | inactive | inactive | inactive | inactive | inactive | inactive | inactive | inactive | inactive | inactive | inactive | inactive | inactive | – | inactive | inactive | inactive | inactive | inactive
COC(=O)c1ccc(O)cc1 | inactive | inactive | inactive | inactive | inactive | inactive | inactive | inactive | inactive | inactive | inactive | inactive | inactive | inactive | – | inactive | inactive | inactive | inactive | inactive
CCN(CC)C(=O)c1cccc(C)c1 | inactive | inactive | inactive | inactive | inactive | inactive | inactive | inactive | inactive | inactive | inactive | inactive | inactive | inactive | inactive | inactive | inactive | inactive | inactive | –
CCN(CC)CCc1nc(-c2ccccc2)no1 | inactive | inactive | inactive | inactive | inactive | inactive | inactive | inactive | inactive | inactive | inactive | inactive | inactive | inactive | inactive | inactive | inactive | inactive | inactive | –
O=C(O)c1ccccc1C(=O)Nc1ccc(S(=O)(=O)Nc2nccs2)cc1 | inactive | inactive | inactive | inactive | inactive | inactive | inactive | inactive | inactive | inactive | inactive | inactive | inactive | inactive | inactive | inactive | inactive | inactive | inactive | –
CC(=O)N(CC(O)CO)c1c(I)c(C(=O)NCC(O)CO)c(I)c(C(=O)NCC(O)CO)c1I (centres undefined) | inactive | inactive | inactive | inactive | inactive | inactive | inactive | inactive | inactive | inactive | inactive | inactive | inactive | – | inactive | inactive | inactive | inactive | inactive | –
C=CCSCC1Nc2cc(Cl)c(S(N)(=O)=O)cc2S(=O)(=O)N1 (centres undefined) | inactive | inactive | inactive | inactive | inactive | inactive | inactive | inactive | inactive | inactive | inactive | inactive | inactive | inactive | inactive | inactive | inactive | inactive | inactive | –
Cc1cc(OI)c(C(C)C)cc1-c1cc(C(C)C)c(OI)cc1C | inactive | inactive | inactive | inactive | – | – | inactive | – | – | inactive | – | inactive | inactive | – | inactive | – | – | inactive | – | –
CCN(CC)CC1CCCCN1CC(=O)N1c2ccccc2C(=O)Nc2cccnc21 (centres undefined) | inactive | inactive | inactive | – | inactive | inactive | inactive | inactive | inactive | inactive | inactive | inactive | inactive | inactive | inactive | inactive | inactive | inactive | inactive | inactive
Nc1ccc(C(=O)Oc2ccccc2)c(O)c1 | inactive | inactive | inactive | inactive | – | inactive | inactive | inactive | inactive | inactive | inactive | inactive | inactive | inactive | inactive | inactive | inactive | inactive | inactive | inactive
CC[N+](C)(CC)CCOC(=O)C1c2ccccc2Oc2ccccc21 | inactive | inactive | inactive | inactive | inactive | inactive | inactive | – | inactive | – | inactive | – | inactive | inactive | inactive | inactive | inactive | inactive | inactive | –
COC(=O)c1ccccc1C(=O)c1ccc(OCCN2CCCCC2)cc1 | inactive | inactive | inactive | inactive | inactive | inactive | – | inactive | inactive | inactive | inactive | inactive | inactive | inactive | inactive | inactive | inactive | inactive | inactive | inactive
CCCNC(C)(C)COC(=O)c1ccccc1 | inactive | inactive | – | inactive | inactive | inactive | – | inactive | inactive | inactive | inactive | inactive | inactive | inactive | inactive | inactive | inactive | inactive | inactive | inactive
NC(N)=NCCN1CCCCCCC1 | inactive | inactive | inactive | inactive | – | inactive | inactive | inactive | inactive | inactive | inactive | inactive | inactive | inactive | inactive | inactive | inactive | inactive | inactive | inactive
FC(F)(F)C(Cl)Br (centres undefined) | – | inactive | inactive | inactive | inactive | inactive | inactive | inactive | inactive | inactive | inactive | inactive | inactive | inactive | inactive | inactive | inactive | inactive | inactive | inactive
Cc1[nH]c(C)c(Cl)c(=O)c1Cl | inactive | – | inactive | – | inactive | inactive | 8.91 µM (active) | inactive | inactive | – | inactive | – | – | inactive | inactive | inactive | inactive | – | inactive | 8.91 µM (active)
Cc1cc(C)c(NC(=O)CN(CC(=O)O)CC(=O)O)c(C)c1Br | inactive | inactive | inactive | inactive | inactive | – | inactive | – | – | – | – | – | inactive | – | inactive | inactive | inactive | inactive | inactive | inactive
